Records with an inconclusive call do not appear. The source made the active and inactive calls. The calls were made as follows, unless noted: active = hit-call score of the fitted dose curve at least 0.9, where 1 is the maximum; inactive = score below 0.9.
How the values were obtained:
[1] = CCTE_Shafer_MEA_acute_firing_rate_mean: CCTE's Neural Acute Assay for Mean Firing Rate, Shafer Lab (AID 2284009);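 also: analyzed for loss of signal so actives lower firing rate relative to DMSO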
Method in brief: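 Rat primary cortical neurons on 48-well MEA plates, dosed at 0.03-40 uM on DIV 13 or 15; 40 min spontaneous activity recorded at 37 C before and after compound. Spike rate per electrode averaged per well, expressed as percent change from baseline.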

[2] = CCTE_Shafer_MEA_acute_burst_number: CCTE's Neural Acute Assay for Single-Electrode Bursts, Shafer Lab (AID 2284013)
Method in brief: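 Primary rat cortical neurons on 16-electrode MEA wells, treated on DIV 13 or 15 with compound at 0.03-40 uM. Single-electrode burst count from 40-min recordings at 37 C before and after exposure; percent change from baseline per well, DMSO negative control.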

[3] = CCTE_Shafer_MEA_acute_burst_duration_mean: CCTE's Neural Acute Assay for Mean Burst Duration, Shafer Lab (AID 2284014);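 also: hits are decreases in mean burst duration relative to DMSO controls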
Method in brief: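 Rat primary cortical neurons on 48-well MEA, treated at DIV 13 or 15 with 0.03-40 uM in at least 3 wells. Value is percent change in mean burst duration, comparing 40 min recordings at 37 C before and during exposure.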

[4] = CCTE_Shafer_MEA_acute_per_burst_spike_number_mean: CCTE's Neural Acute Assay for Average Number of Spikes Per Burst, Shafer Lab (AID 2284015);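 also: hits are decreases in mean spikes per burst versus baseline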
Method in brief: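 Rat primary cortical neurons on 48-well MEAs (DIV 13 or 15) were treated with 0.03-40 uM compound at 37 C. Mean spikes per burst over 40 min were recorded before and after exposure and expressed as percent change from baseline, relative to DMSO.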

[5] = CCTE_Shafer_MEA_acute_interburst_interval_mean: CCTE's Neural Acute Assay for Mean Interburst Interval, Shafer Lab (AID 2284016);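 also: percent change of mean interburst interval versus each well's own pre-dose baseline; curves fitted for decrease in interburst interval relative to DMSO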
Method in brief: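 Rat primary cortical neurons on 48-well MEAs at DIV 13 or 15 were exposed acutely to 0.03-40 uM. Spikes detected at 8x rms noise, 37 C. Mean interburst interval from 40 min recordings expressed as percent change from 40 min pre-treatment baseline.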

[6] = CCTE_Shafer_MEA_acute_burst_percentage_mean: CCTE's Neural Acute Assay for Percentage of Spikes in a Burst, Shafer Lab (AID 2284017)
Method in brief: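 Primary rat cortical neurons on 48-well MEA plates, treated on DIV 13 or 15 at 0.03-40 uM. Spikes detected at 8x rms noise at 37C; percent change from 40-min baseline to 40-min post-dose recording, fitted versus DMSO.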

[7] = CCTE_Shafer_MEA_acute_burst_percentage_std: CCTE's Neural Acute Assay for Standard Deviation of Burst Percentage, Shafer Lab (AID 2284018);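 also: fitted in the negative direction so actives lower burst percentage SD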
Method in brief: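 Rat primary cortical neurons on 48-well MEAs, DIV 13 or 15, 37 C. 40-min baseline then 40-min recording with compound (0.03-40 uM); well-level SD of per-electrode burst spike percentage, expressed as percent change from baseline.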

[8] = CCTE_Shafer_MEA_acute_per_network_burst_spike_number_std: CCTE's Neural Acute Assay for Standard Deviation of Number of Spikes in a Network Burst, Shafer Lab (AID 2284020);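 also: fitted for decrease in spike-number SD versus DMSO so actives lower it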
Method in brief: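 Rat primary cortical neurons on 48-well MEA (16 electrodes/well), treated DIV 13 or 15 at 0.03-40 uM, ≥3 wells per compound. 40 min recordings at 37 C before and after dosing; value is percent change in network-burst spike-number SD, negative direction vs DMSO.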

[9] = CCTE_Shafer_MEA_acute_per_network_burst_electrodes_number_mean: CCTE's Neural Acute Assay for Mean Number of Electrodes in a Network Burst, Shafer Lab (AID 2284021);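 also: curves fitted for decreases only so hits reduce electrodes per burst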
Method in brief: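 Rat primary cortical neurons on 48-well MEAs, DIV 13 or 15, were treated at 0.03-40 uM. Spikes were detected at 8x rms noise and recorded at 37 C. The mean electrodes per network burst in a 40 min exposure recording was expressed as percent change from a 40 min baseline.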

[10] = CCTE_Shafer_MEA_acute_network_burst_percentage: CCTE's Neural Acute Assay for Percentage of Network Bursts, Shafer Lab (AID 2284022);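 also: curves fitted for loss so actives lower network burst percentage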
Method in brief: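 Rat primary cortical neuron networks on 48-well MEA plates, DIV 13 or 15, treated acutely with compound (0.03-40 uM, at least three wells). Percent of spikes within network bursts compared between 40-min recordings before and during exposure at 37 C, expressed as percent change.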

[11] = CCTE_Shafer_MEA_acute_cross_correlation_area: CCTE's Neural Acute Assay for Area of Cross Correlation, Shafer Lab (AID 2284024);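 also: curves fitted for loss of cross-correlation area so actives lower synchrony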
Method in brief: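 Rat primary cortical neurons on 48-well MEA, DIV 13 or 15; compounds 0.03-40 uM. Baseline and post-exposure 40 min recordings at 37 C; percent change in area under pooled inter-electrode cross-correlation near zero lag, relative to DMSO.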

[12] = CCTE_Shafer_MEA_acute_cross_correlation_HWHM: CCTE's Neural Acute Assay for Cross Correlation at Half Width at Half Maximum, Shafer Lab (AID 2284026);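 also: spontaneous network firing of rat primary cortical neurons on multiwell microelectrode arrays; percent change per well from pre-dose baseline in spike cross-correlogram half width; hits are a decrease in cross-correlogram half width relative to DMSO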
Method in brief: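 Rat primary cortical neurons on 48-well MEA plates; 40-min baseline and 40-min post-exposure recordings at 37 C on DIV 13 or 15, compounds 0.03-40 uM. Spikes detected at 8x rms noise; percent change in cross-correlogram HWHM per well vs baseline.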

[13] = CCTE_Shafer_MEA_dev_firing_rate_mean: CCTE's Neural Network Formation Assay for Mean Firing Rate, Shafer Lab (AID 2284031)
Method in brief: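 Primary rat cortical neurons on 48-well MEA plates, exposed from plating day 0 with dosing renewed on DIV 5 and 9. Mean well firing rate over active electrodes, recorded days 5, 7, 9, 12, summarised as trapezoidal AUC.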

[14] = CCTE_Shafer_MEA_dev_per_burst_spike_percent: CCTE's Neural Network Formation Assay for Percent of Spikes in a Burst, Shafer Lab (AID 2284032)
Method in brief: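 Rat primary cortical neurons on 16-electrode MEA wells, dosed from plating day 0 for 12 days with renewal on DIV 5 and 9; spikes-in-bursts percentage averaged over bursting electrodes, collapsed as AUC across days 5, 7, 9, 12; loss direction versus DMSO.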

[15] = CCTE_Shafer_MEA_dev_active_electrodes_number: CCTE's Neural Network Formation Assay for Number of Active Electrodes, Shafer Lab (AID 2284040; active = hit-call score of the fitted dose curve at least 0.9, where 1 is the maximum)
Method in brief: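 Primary rat cortical neurons on 16-electrode MEA wells, exposed from day 0 through day 12 with compound renewed at DIV 5 and 9 feeds. Active electrodes (mean firing ≥5 spikes/min) counted at DIV 5, 7, 9, 12; trapezoidal AUC across days, loss-of-signal versus DMSO.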

[16] = CCTE_Shafer_MEA_dev_burst_rate: CCTE's Neural Network Formation Assay for Burst Rate, Shafer Lab (AID 2284042)
Method in brief: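 Primary rat cortical neurons on PEI-coated 48-well MEA plates (laminin added with cells at plating) (16 electrodes/well), exposed from plating to day 12, dosing renewed at DIV 5 and 9. Burst rate averaged over active electrodes, recorded DIV 5, 7, 9, 12, summarized as AUC; loss versus DMSO.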

[17] = CCTE_Shafer_MEA_dev_per_burst_interspike_interval: CCTE's Neural Network Formation Assay for Burst Interspike Interval, Shafer Lab (AID 2284044);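 also: mean spike spacing inside bursts as AUC over recordings on days 5 7 9 12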
Method in brief: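 Primary rat cortical neurons on 48-well MEA plates, exposed from day 0 through day 12, treatment renewed at DIV 5 and 9. Within-burst interspike interval recorded days 5, 7, 9, 12, well-averaged, summarised as AUC; negative fit versus DMSO.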

[18] = CCTE_Shafer_MEA_dev_burst_duration_mean: CCTE's Neural Network Formation Assay for Mean Burst Duration, Shafer Lab (AID 2284045)
Method in brief: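 Primary rat cortical neurons on 48-well 16-electrode MEA plates, exposed from day 0 with renewal at DIV 5 and 9; spontaneous activity recorded on days 5, 7, 9, 12. Well-mean burst duration across bursting electrodes, collapsed as trapezoidal AUC; DMSO baseline.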

[19] = CCTE_Shafer_MEA_dev_interburst_interval_mean: CCTE's Neural Network Formation Assay for Mean Interburst Interval, Shafer Lab (AID 2284046);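 also: well-mean interburst interval of bursting electrodes as AUC over four recording days; curve fitted for decrease in interburst interval relative to DMSO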
Method in brief: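 Recordings on days 5, 7, 9 and 12 give well-mean interburst interval across actively bursting electrodes, summarized as area under the curve. Cultures: rat cortical neurons, continuous exposure from day 0, compound renewed at feeds; decrease analyzed versus DMSO.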

[20] = CCTE_Shafer_MEA_dev_inter_network_spike_interval_mean: CCTE's Neural Network Formation Assay for Mean Inter-network Spike Interval, Shafer Lab (AID 2284047)
Method in brief: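 Primary rat cortical neurons on 16-electrode MEA wells, exposed from plating day 0 through DIV 12, compound renewed at DIV 5 and 9 media changes. Mean interval between network-spike peaks recorded DIV 5, 7, 9, 12; collapsed as trapezoidal AUC, fitted downward versus DMSO.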

[21] = CCTE_Shafer_MEA_dev_network_spike_number: CCTE's Neural Network Formation Assay for Number of Network Spikes, Shafer Lab (AID 2284048);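 also: synchronized bursts across electrodes counted on days 5 7 9 12 and integrated as AUC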
Method in brief: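 Primary rat cortical neurons on PEI/laminin 48-well MEA plates, dosed from plating day 0 for 12 days, renewed at DIV 5 and 9. Network spike counts recorded DIV 5, 7, 9, 12, collapsed as trapezoidal AUC; DMSO baseline.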

[22] = CCTE_Shafer_MEA_dev_network_spike_peak: CCTE's Neural Network Formation Assay for Mean Number of Electrodes in Network Spike, Shafer Lab (AID 2284049)
Method in brief: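 Network-spike peak electrode count from recordings on days 5, 7, 9 and 12 was combined as trapezoidal area under the curve. Rat cortical cultures were treated continuously from plating, with compound renewed at each feed (DIV 5, 9); fits versus DMSO.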

[23] = CCTE_Shafer_MEA_dev_spike_duration_mean: CCTE's Neural Network Formation Assay for Mean Spike Duration, Shafer Lab (AID 2284051);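 also: mean network spike duration pooled as area under curve over DIV 5 to 12 recordings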
Method in brief: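 Primary rat cortical neurons on 16-electrode MEA wells (PEI-coated, laminin in plating drop), exposed from plating through DIV 12 with compound renewed at DIV 5 and 9. Mean network-spike duration recorded DIV 5, 7, 9, 12; trapezoidal AUC across days, DMSO baseline.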

[24] = CCTE_Shafer_MEA_dev_network_spike_duration_std: CCTE's Neural Network Formation Assay for Standard Deviation of Network Spike Duration, Shafer Lab (AID 2284052);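 also: area under curve of spike duration SD across recording days 5 to 12; hits are decreases in network spike duration SD versus DMSO vehicle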
Method in brief: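 Primary rat cortical neurons on PEI-coated 16-electrode MEA wells, exposed from plating day 0 through day 12 with compound renewed at DIV 5 and 9. Network spike duration SD recorded on days 5, 7, 9, 12, collapsed as trapezoidal AUC; loss-of-signal fit versus DMSO.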

[25] = CCTE_Shafer_MEA_dev_per_network_spike_spike_number_mean: CCTE's Neural Network Formation Assay for Mean Number of Spikes in a Network Spike, Shafer Lab (AID 2284053)
Method in brief: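 Primary rat cortical neurons on 48-well, 16-electrode MEA plates were exposed from plating to DIV 12, with dosing renewed on DIV 5 and 9. Spikes per network spike (0.05 s peak window) were recorded on DIV 5, 7, 9 and 12 and collapsed as trapezoidal AUC versus DMSO.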

[26] = CCTE_Shafer_MEA_dev_per_network_spike_spike_percent: CCTE's Neural Network Formation Assay for Percent of Spikes in a Network Spike, Shafer Lab (AID 2284054)
Method in brief: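 Rat primary cortical neurons were grown on 48-well MEA plates (16 electrodes/well), exposed from plating day 0 through day 12, with treatment renewed on DIV 5 and 9. Percent of spikes within 0.05 s network-spike peaks was measured, summarised as AUC across days 5, 7, 9, 12.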

[27] = CCTE_Shafer_MEA_dev_LDH: CCTE's Lactate Dehydrogenase Assay for Cytotoxicity in the Neural Network Formation Assay, Shafer Lab (AID 2284068; active = hit-call score of the fitted dose curve at least 0.9, where 1 is the maximum;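 also: exposure for twelve days from plating with re-dosing on DIV 5 and 9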)
Method in brief: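 Primary rat cortical neurons were plated on PEI/laminin MEA plates and exposed from day 0 for twelve days, with compound renewed at DIV 5 and 9. Cytotoxicity was determined by spectrophotometric LDH assay relative to DMSO.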

Measured: outcome

CC1(C)S[C@@H]2[C@H](NC(=O)[C@H](N)c3ccc(O)cc3)C(=O)N2[C@H]1C(=O)O
inactive: [1] | [2] | [3] | [4] | [5] | [6] | [7] | [8] | [9] | [10] | [11] | [12] | [13] | [14] | [15] | [16] | [17] | [18] | [19] | [20] | [21] | [22] | [23] | [24] | [25] | [26] | [27]

— PubChem BioAssay (EPA / NIEHS)
